Data reported in ChEMBL document CHEMBL4513216, “Probing the Open Global Health Chemical Diversity Library for Multistage-Active Starting Points for Next-Generation Antimalarials” (ACS Infect Dis, 2020).
Hit rate of the full screen: of about 68,000 compounds, about 2,700 (4%) showed an effect of 50% or more. Only a selection was taken, and strong results are over-represented in it overall.

The compounds below were run on Plasmodium berghei (assay: Screen against P. berghei liver stage (PbLuc), transformed with Luciferase, at 2uM). Conditions: tested at 2 uM.
Type: functional, HepG2

**Q.** `CSC1(CNc2ccc(Br)cn2)CCOCC1` was tested. Which INHIBITION did it give?
**A.** 30.06%

**Q.** How did the INHIBITION turn out when `CS(=O)(=O)N1CCC(c2nnc(Cn3ccnc3)n2C2CC2)CC1` was run?
**A.** -13.72%

**Q.** Which INHIBITION does the source give for `CC(C)C(=O)N1CCC12CCCN(C(=O)c1ccccc1)C2` (centres undefined) here?
**A.** -1.55%

**Q.** `O=C1C(NS(=O)(=O)c2cccc(F)c2)CCN1Cc1ccccc1` (centres undefined) was tested. Which INHIBITION did it give?
**A.** 54.29%

**Q.** With `COc1ccc(C)cc1CN(C)CCCNS(C)(=O)=O` as the compound, how does the INHIBITION read?
**A.** -81.99%

**Q.** For `CNC(=O)[C@H]1C[C@H]2OCC[C@H]2N(CC2CCOCC2)C1`, which INHIBITION is on record?
**A.** -14.24%

**Q.** Which INHIBITION does the source give for `O=C1O[C@@H]2CN(c3ccccn3)C[C@@H]2N1CCCc1ccc(F)cc1` here?
**A.** 12.55%

**Q.** Which INHIBITION does the source give for `Cc1ccsc1-c1nccn1CCN1CCCCC1CO` (centres undefined) here?
**A.** -12.08%

**Q.** `Cc1ccn2ncc(C(=O)N3CCCC(c4cc(C)[nH]n4)C3)c2n1` (centres undefined) was tested. Which INHIBITION did it give?
**A.** 18.91%

**Q.** For `Cc1cc(NCc2ccccc2CN2CCCCC2)n2ncnc2n1`, which INHIBITION is on record?
**A.** -1.87%

**Q.** `Cc1cc(C(=O)N2CCC3(CC2)CC(c2cccnc2)C(=O)N3)no1` (centres undefined) was tested. Which INHIBITION did it give?
**A.** 12.68%

**Q.** `Cn1cc(CN2CCn3cc(CNC(=O)c4cccn4C)nc3C2)cn1` was tested. Which INHIBITION did it give?
**A.** 16.22%

**Q.** `O=C(OC1CCC1)c1ncccc1C(F)(F)F` was tested. Which INHIBITION did it give?
**A.** 46.63%

**Q.** With `CC(C)c1cc(C(=O)N2CCc3nc(C4CCCN4)ncc3C2)cs1` (centres undefined) as the compound, how does the INHIBITION read?
**A.** 67.83%

**Q.** With `O=C1CCC2(CCN(Cc3cscn3)CC2)CN1CCCO` as the compound, how does the INHIBITION read?
**A.** -8.8%

**Q.** With `CCc1nnc2n1CCN(C(=O)c1cc(C)n(-c3ccccc3)c1C)C2` as the compound, how does the INHIBITION read?
**A.** -68.26%

**Q.** For `COC(=O)Cn1c(=O)[nH]c2cn(-c3ccc(F)cc3)c(=O)n21`, which INHIBITION is on record?
**A.** -3.97%

**Q.** For `COCCN1C(=O)CCC12CCCN(Cc1ccccc1F)C2` (centres undefined), which INHIBITION is on record?
**A.** 7.88%

**Q.** For `COCCN(Cc1ccncc1)C(=O)C1COc2ccccc2C1` (centres undefined), which INHIBITION is on record?
**A.** 33.9%

**Q.** With `COc1cccc2ccc(CN3CCN(c4cccnc4)CC3)nc12` as the compound, how does the INHIBITION read?
**A.** -18.81%

**Q.** `CCn1ncc2c1CCCC2NCc1cc(C)ccc1OC` (centres undefined) was tested. Which INHIBITION did it give?
**A.** -14.16%

**Q.** For `Cc1cc(NCc2cc(C)oc2C(F)(F)F)n2nc(C)cc2n1`, which INHIBITION is on record?
**A.** 51.77%

**Q.** `Cc1cc(C(=O)NCCN2CCCCCC2)nn1C(C)(C)C` was tested. Which INHIBITION did it give?
**A.** -5.98%

**Q.** How did the INHIBITION turn out when `C[S+]([O-])c1nncn1CC(=O)c1ccc2c(c1)CCO2` (centres undefined) was run?
**A.** -0.75%

**Q.** Which INHIBITION does the source give for `Cc1ccc(C(=O)Nc2ccc(OC3CCN(C)CC3)cc2)c(C)c1` here?
**A.** 55.84%

**Q.** For `Cc1ccc2nc(CSCC(=O)Nc3nnc(C(C)C)s3)cc(=O)n2c1`, which INHIBITION is on record?
**A.** -3.16%

**Q.** For `O=C(CC1COCCN1C(=O)c1cscn1)c1ccccc1` (centres undefined), which INHIBITION is on record?
**A.** 5.43%

**Q.** For `O=C(CCNc1ncccn1)N1CCN(c2nccs2)CC1`, which INHIBITION is on record?
**A.** 9.41%

**Q.** `CC(=O)Nc1ccc(S(=O)(=O)N2CCOC(Cn3ccnc3)C2)cc1` (centres undefined) was tested. Which INHIBITION did it give?
**A.** 1.92%

**Q.** How did the INHIBITION turn out when `O=C(c1ccc(-n2cnnc2)cc1Cl)N1CCCC(O)(CO)CC1` (centres undefined) was run?
**A.** 58.57%

**Q.** How did the INHIBITION turn out when `O=C(NCCc1ccccc1)NCC(O)c1cccs1` (centres undefined) was run?
**A.** 1.48%

**Q.** How did the INHIBITION turn out when `Cc1nc2c(c(N3CCCC(OCc4ccccn4)C3)n1)CCNCC2` (centres undefined) was run?
**A.** 20.71%

**Q.** Which INHIBITION does the source give for `Cn1c(=O)[nH]c2cc(C(=O)OCC(F)F)ccc21` here?
**A.** -67.78%

**Q.** `O=C1NCC2(CCN(C(=O)c3ccc4c(c3)CCCO4)CC2)O1` was tested. Which INHIBITION did it give?
**A.** 50.59%

**Q.** With `CCc1noc(C)c1C(=O)N1CCCCC1Cn1cc(C)cn1` (centres undefined) as the compound, how does the INHIBITION read?
**A.** -11.2%

**Q.** With `CNc1nc(C2CCCN2C(C)=O)nc2c1CN(CCO)CC2` (centres undefined) as the compound, how does the INHIBITION read?
**A.** -0.83%

**Q.** How did the INHIBITION turn out when `CN(C)Cc1cnc2n1CCN(C(=O)Cc1ccsc1)CC2` was run?
**A.** 37.51%

**Q.** Which INHIBITION does the source give for `CCC(CC)N(Cc1ccc2c(c1)OCO2)C(=O)c1ccc(=O)n(C)c1` here?
**A.** -55.13%

**Q.** Which INHIBITION does the source give for `Cc1ccc2nc(CN(C)Cc3ccc(C)o3)cc(=O)n2c1` here?
**A.** 5.02%

**Q.** With `COCc1cccc(S(=O)(=O)Nc2ncc(C)s2)c1` as the compound, how does the INHIBITION read?
**A.** -2.19%

**Q.** How did the INHIBITION turn out when `CC(CC(=O)Nc1ncn(CC(=O)N2CCCCCC2)n1)C1CC1` (centres undefined) was run?
**A.** 34.73%

**Q.** Which INHIBITION does the source give for `COCC1Cn2nnc(-c3cnn(C)c3)c2CN1Cc1ccco1` (centres undefined) here?
**A.** 14.97%

**Q.** `COCCN1CCC(Cc2cnc(-c3ccccc3C(=O)O)cn2)CC1` was tested. Which INHIBITION did it give?
**A.** 20.44%

**Q.** `O=C1N(Cc2ccccn2)C[C@H]2CN(C3CCOCC3)CCN12` was tested. Which INHIBITION did it give?
**A.** -8.59%

**Q.** How did the INHIBITION turn out when `CN(C)c1ccc(CNC(=O)NCCc2cccs2)cn1` was run?
**A.** 9.17%

**Q.** `Cc1csc(C2CCCN(C(=O)c3c[nH]c(C)n3)C2)n1` (centres undefined) was tested. Which INHIBITION did it give?
**A.** -92.68%

**Q.** How did the INHIBITION turn out when `COc1cccc2[nH]cc(CCNC(=O)N3CCCC3CO)c12` (centres undefined) was run?
**A.** 1.41%

**Q.** How did the INHIBITION turn out when `Cn1ncnc1NCc1ccccc1Cl` was run?
**A.** 6.75%

**Q.** With `Cc1cccc(NC2CCN(C(=O)Nc3ccccn3)CC2)n1` as the compound, how does the INHIBITION read?
**A.** -7.13%

**Q.** `O=C(NC1CC1)C1=CC2(CCN(CC3CC3)CC2)c2ccccc21` was tested. Which INHIBITION did it give?
**A.** 11.73%

**Q.** For `CCn1nc(C)c(NC(=O)CN2CC[C@@H](F)C2)c1C`, which INHIBITION is on record?
**A.** -28.65%

**Q.** With `O=c1ccc2c(n1Cc1ccncc1)CCN(Cc1ccoc1)CC2` as the compound, how does the INHIBITION read?
**A.** 50.91%

**Q.** For `CCc1n[nH]c(C2CN(C(=O)c3cscn3)CCO2)n1` (centres undefined), which INHIBITION is on record?
**A.** -34.61%

**Q.** `CCNC(=O)[C@@H]1CCCN1[C@@H](C(=O)NC)c1ccccc1` was tested. Which INHIBITION did it give?
**A.** -11.34%

**Q.** For `COC(=O)c1ccc(N(C)C2CCC2)nn1`, which INHIBITION is on record?
**A.** 24.36%

**Q.** How did the INHIBITION turn out when `Cc1nn(C)c(C)c1C1CCCN1Cc1nc(-c2cccs2)no1` (centres undefined) was run?
**A.** 45.83%

**Q.** With `c1ccc(-c2nnc(N3CCCC4(CCOC4)C3)s2)cc1` (centres undefined) as the compound, how does the INHIBITION read?
**A.** -21.39%

**Q.** `COCCN1CCN(Cc2cccc(C(=O)N(C)C)c2)CC1` was tested. Which INHIBITION did it give?
**A.** 21.83%

**Q.** For `O=C(Cc1cccs1)N1CCC2(CCCN(CC3CCOCC3)C2)C1` (centres undefined), which INHIBITION is on record?
**A.** 54.62%

**Q.** For `COc1ccc(CC(=O)N2Cc3nccn3CC(CN(C)C)C2)cc1` (centres undefined), which INHIBITION is on record?
**A.** 35.26%

**Q.** Which INHIBITION does the source give for `Cc1cccc(NCc2ncc(C(C)(C)C)o2)c1` here?
**A.** 75.37%

**Q.** With `Cc1nc(C2CCCN(C(=O)c3ccc(S(C)(=O)=O)cc3)C2)no1` (centres undefined) as the compound, how does the INHIBITION read?
**A.** -6.56%

**Q.** For `O=C(c1ccccc1-c1nc[nH]n1)N1CCOC(C(F)(F)F)C1` (centres undefined), which INHIBITION is on record?
**A.** -99.7%

**Q.** For `COc1ccc(C[C@H]2CN(C(=O)c3ncccn3)CC[C@@H]2OC)cc1`, which INHIBITION is on record?
**A.** 33.74%

**Q.** How did the INHIBITION turn out when `CC(C)(C)c1nc(CN2CCc3onc(-c4cccc(F)c4)c3C2)no1` was run?
**A.** -7.68%

**Q.** How did the INHIBITION turn out when `N#Cc1cccc(C(=O)N2CCCC(O)(CO)CC2)c1` (centres undefined) was run?
**A.** 16.82%

**Q.** How did the INHIBITION turn out when `Cc1ccc(C(CNCc2cccc3c2OCO3)N2CCOCC2)o1` (centres undefined) was run?
**A.** 71.53%

**Q.** Which INHIBITION does the source give for `O=C(NCC1CC1)C1CCC2(CCN(C(=O)c3ccncc3)CC2)O1` (centres undefined) here?
**A.** 52.36%

**Q.** For `CC(C)(C)c1cn(C2CCN(C(=O)c3cnccn3)CC2)nn1`, which INHIBITION is on record?
**A.** 50.4%

**Q.** With `COc1ccc(CC(=O)NCC(O)c2sccc2C)cc1OC` (centres undefined) as the compound, how does the INHIBITION read?
**A.** 55.52%

**Q.** For `Cc1nccn1-c1ccc(NC(=O)C2CCCN2Cc2c[nH]cn2)cc1` (centres undefined), which INHIBITION is on record?
**A.** 31.51%

**Q.** With `CCCc1cc(C(=O)N(C)Cc2ccc(OC)c3ncccc23)n(C)n1` as the compound, how does the INHIBITION read?
**A.** 58.56%

**Q.** With `Cc1csc([C@@H]2C[C@H]3CN(c4ncc(F)cn4)C[C@H]3O2)n1` as the compound, how does the INHIBITION read?
**A.** 19.01%

**Q.** With `CCN(Cc1nnnn1C1CC1)c1cc(C)ccc1C` as the compound, how does the INHIBITION read?
**A.** 55.43%
